14 molecules from PubChem BioAssay AID2060323 (National Center for Advancing Translational Sciences (NCATS), 2025) can be followed below.

Inconclusive results are not listed. Entries that show only a call come without a potency. Active and inactive are the calls of the source. Calls come from the whole dose curve; as a rule, active = well fitted activation curve with a large enough effect; inconclusive = small, poorly fitted or top-dose-only effect; inactive = no such curve, though single readings can be large or run the other way.

Sequence of Cellular tumor antigen p53 (Homo sapiens) (P04637 whole entry, looked up): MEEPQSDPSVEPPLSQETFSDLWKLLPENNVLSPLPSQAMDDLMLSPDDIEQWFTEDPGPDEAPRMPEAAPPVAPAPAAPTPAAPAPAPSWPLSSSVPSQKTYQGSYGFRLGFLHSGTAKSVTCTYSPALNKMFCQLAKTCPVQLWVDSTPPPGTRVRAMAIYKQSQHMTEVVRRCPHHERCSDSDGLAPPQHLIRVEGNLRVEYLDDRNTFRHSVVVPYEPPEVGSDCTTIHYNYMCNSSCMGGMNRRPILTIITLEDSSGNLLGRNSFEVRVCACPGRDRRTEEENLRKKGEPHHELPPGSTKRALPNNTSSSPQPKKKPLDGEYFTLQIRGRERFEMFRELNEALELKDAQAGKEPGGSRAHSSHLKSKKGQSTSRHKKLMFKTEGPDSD

For this assay, the target named is Cellular tumor antigen p53 (Homo sapiens) (UniProt P04637). Nature of the assay: Confirmatory qHTS for small molecule compounds that upregulate eGFP-tagged delta133p53alpha (in C-terminal) cells. Particulars: delta133p53alpha-eGFP (C-terminal) reporter cells, GFP fluorescence upregulation; series mostly up to 57.5 µM. From the text:
Assay Development and Screening Technology
National Center for Advancing Translational Sciences (NCATS),
National Institute of Health (NIH), Rockville, Maryland
Cellular senescence (CS) is one of the hallmarks of aging and age-related diseases. Senescent cells are characterized by an irreversible growth arrest, an increase in senescence-associated beta-galactosidase (SA-beta-gal) activity and p16INK4a expression, an activation of the DNA damage response pathways, and the emergence of a senescence-associated secretory phenotype (SASP).
Delta133p53alpha, a human/primate-specific p53 protein isoform, delays or inhibits the induction of CS and SASP in various types of human cells, including progeria-derived fibroblasts, primary normal astrocytes, and CD8+ T lymphocytes. Induction of delta133p53alpha with small molecule compounds may provide therapeutic opportunities for inhibition of senescence/SASP-associated pathologies in progeria syndromes, astrocyte-mediated neuroprotection in neurodegenerative diseases, and possibly prevention and treatment of a wider range of senescence- and aging-associated diseases.
Here we report the development and validation of a cell-based quantitative high throughput screening (qHTS) assay in 1,536-well format. This qHTS assay uses the NCI-H358 cell line with doxycycline-inducible expression of enhanced green fluorescent protein (eGFP)-tagged delta133p53alpha, which allows efficient and highly quantitative measurement of the protein levels.
PROTOCOL TABLE (as described by Inglese J, Shamu CE and Guy RK. 2007)
SEQUENCE No. (e.g., 1, 2, 3, etc.); […] (e.g., Cells, Incubation, Reagent, etc.); VALUE; DESCRIPTION.
1; Cells; 4uL; 800 doxycycline treated cells / well in doxycycline-free media, 1536-well black, clear-bottom low base Aurora microplates.
2; Compounds; 23 nL; Kalypsis pin tool (Wako) equipped with 1536-well pin heads, 5-azacytidine positive control.
3; Incubation; 24 hr; 37C, 5% CO2; 95% relative humidity.
4; Aspiration; 1x; BioTek EL406 washer dispenser (Agilent).
5; Fixing; 3.5% paraformaldehyde, BioTek EL406 washer dispenser (Agilent).
6; Washing; 1x PBS; BioTek EL406 washer dispenser (Agilent).
7; Nuclei staining; 1:1000 dilution of Hoechst 33342 (Thermofisher), BioTek EL406 washer dispenser (Agilent).
8; Incubation; 20 min; in the dark at room temperature.
9; Washing; 2x, 1x PBS (ThermoFisher), BioTek EL406 washer dispenser (Agilent).
10; Reagent; 10 uL; 1x PBS per well, sealed with clear adhesive tape.
11; Detection; Fluorescence, Acumen eX3 laser scanning cytometer (STP Labtech), GFP filters […].
NOTES (numbers refer to sequence numbers above).
1. NCI-H358 cells expressing eGFP-tagged delta133p53alpha were grown in T75 culture flasks and treated with doxycycline for 24h, at 10 ng/ml for eGFP-D133p53a cells (N-terminal cell) and 100 ng/ml for D133p53a-eGFP cells (C-terminal cells). Cells were trypsinized, counted using a Counted 3 Automated Cell Counter (Thermo Fisher), and diluted to a concentration of 200,000 cells/ml. A Multidrop Combi Reagent Dispenser (ThermoFisher) was used to dispense 800 cells/well in […] of doxycycline-free media, into 1536-well black/clear bottom low base plates (AuroraMicroplates).
2. After plating cells, 23 nl of compound library, DMSO vehicle control or positive control (5-azacytidine) were transferred by Pin Tool (Wako). The plate map layout was the same for each plate: (column 1) non-doxycycline treated cells + DMSO vehicle control; (column 2) doxycycline treated cells + DMSO vehicle control baseline; (column 3) doxycycline treated cells + positive control 57.5 uM final concentration 5-azacytidine; (column 4) doxycycline treated cells + serial dilution of 5-azacytidine, 16-point 1:2 titration spanning 1.8 nM to […] final concentration; (columns 5-48) doxycycline treated cells + titration of library compounds.
3. Cells were incubated at 37 °C, 5 % CO2, 95% RH with breathable metal lid for 24h.
4-10. […]
Turning to `Cc1c2ccncc2c(C)c2c1[nH]c1ccccc12`, the Potency was 3.06 µM (active). With `CP(=O)(O)C1=CCNCC1`, the Potency result is “inactive”. The same measure for `CCS(=O)(=O)Nc1cccc(C(=C2CCCCC2)c2cnc[nH]2)c1`: “inactive”; for `CN1C2CCC1CC(OC(c1ccccc1)c1ccccc1N)C2` (centres undefined): “inactive”. The same measure for `c1ccc2c(c1)[I+]c1ccccc1-2`: 19.3 µM (active).

For the molecule `CC1(C(=O)O)C2CCC(O2)C1(C)C(=O)O` (centres undefined), the Potency result was “inactive”.

With `CC(=O)[C@H]1CC[C@H]2[C@@H]3CC[C@H]4C[C@](C)(O)CC[C@]4(C)[C@H]3CC[C@]12C`, the Potency entry is “inactive”.

In the case of `N[C@H](CCCCCP(=O)(O)O)C(=O)O`, the Potency result is “inactive”. Under `c1ccc2c(c1)OCC(C1=NCCN1)O2` (centres undefined) stands “inactive”; under `CC1=NN=C(c2ccc(N)cc2)c2cc3c(cc2C1)OCO3`, 34.3 µM (active); under `CCn1cnc2c(Nc3cccc(Cl)c3)nc(N[C@@H]3CCCC[C@@H]3N)nc21`, 9.68 µM (active). The same measure for `C[C@]12Cc3cn4c(nc3C=C1CCC1C2CC[C@@]2(C)[C@H]1CC[C@@]2(O)C#N)nc1ccccc14` (some centres undefined): 19.3 µM (active); for `O=C1/C(=C\c2ccccc2)C[C@@]2(O)[C@H]3Cc4ccc(O)c5c4[C@@]2(CCN3CC2CC2)[C@H]1O5`: 15.3 µM (active). Take `CC[C@@]1(O)C(=O)OCc2c1cc1n(c2=O)Cc2cc3ccccc3nc2-1`: the Potency was 1.72 µM (active).
